{"source": "ChEMBL document CHEMBL3433997", "about": "“St. Jude Leishmania screening dataset” (2016)", "format_in_all_cases": "functional", "key": {"[1]": {"target": "Solute carrier family 2, facilitated glucose transporter member 1 (Homo sapiens) (UniProt P11166)", "sequence (P11166 whole entry)": "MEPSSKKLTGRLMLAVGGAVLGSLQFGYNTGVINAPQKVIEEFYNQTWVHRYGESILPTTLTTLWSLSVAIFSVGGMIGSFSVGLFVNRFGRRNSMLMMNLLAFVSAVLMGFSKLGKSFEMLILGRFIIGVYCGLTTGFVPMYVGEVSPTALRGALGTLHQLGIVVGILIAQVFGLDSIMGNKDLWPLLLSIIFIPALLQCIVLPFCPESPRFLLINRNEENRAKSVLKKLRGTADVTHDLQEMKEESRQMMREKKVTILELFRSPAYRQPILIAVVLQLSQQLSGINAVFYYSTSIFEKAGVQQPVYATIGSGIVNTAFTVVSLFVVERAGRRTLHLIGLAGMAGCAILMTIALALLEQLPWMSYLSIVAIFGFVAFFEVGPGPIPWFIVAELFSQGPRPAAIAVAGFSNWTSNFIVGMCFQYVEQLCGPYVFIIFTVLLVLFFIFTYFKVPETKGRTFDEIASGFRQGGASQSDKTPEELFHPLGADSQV", "assay": "ST_JUDE_LEISH: Cytotoxicity at 2uM final concentration against transgenic Leishmania Mexicana promastigotes LmGLUT1 that are glucose transport deficient and complemented with the human glucose transporter GLUT1. Activity is measured by DNA content using SYBR green in vitro"}, "[2]": {"target": "Hexose transporter 1 (Plasmodium falciparum) (UniProt O97467)", "assay": "ST_JUDE_LEISH: Cytotoxicity at 2uM final concentration against transgenic Leishmania Mexicana promastigotes LmPfHT that are glucose transport deficient and complemented with the Plasmodium falciparum hexose transporter. Activity is measured by DNA content using SYBR green in vitro"}, "[3]": {"target": "Glucose transporter (Leishmania mexicana) (UniProt O61059)", "assay": "ST_JUDE_LEISH: Cytotoxicity at 2uM final concentration against transgenic Leishmania Mexicana promastigotes LmGT2 that are glucose transport deficient and complemented with the L. Mexicana glucose transporter 2. Activity is measured by DNA content using SYBR green in vitro"}}, "data": [{"molecule": "Oc1cccc(Nc2ccnc3cc(-c4cc5ccccc5o4)ccc23)c1", "values": [{"measurement": "inhibition", "setting": "[1]", "result": -0.71, "unit": "%"}, {"measurement": "inhibition", "setting": "[2]", "result": -0.27, "unit": "%"}, {"measurement": "inhibition", "setting": "[3]", "result": -2.34, "unit": "%"}]}, {"molecule": "COC(=O)c1cccc(CNCc2ccc(-c3ccc(-c4nc5cc(C(F)(F)F)ccc5[nH]4)cc3)cc2)c1", "values": [{"measurement": "inhibition", "setting": "[1]", "result": 3.94, "unit": "%"}, {"measurement": "inhibition", "setting": "[2]", "result": 1.94, "unit": "%"}, {"measurement": "inhibition", "setting": "[3]", "result": 2.35, "unit": "%"}]}, {"molecule": "Cc1cccc2nc(-c3cccc(-c4ccc(C(=O)NCc5ccccc5S(C)(=O)=O)cc4)c3)[nH]c12", "values": [{"measurement": "inhibition", "setting": "[1]", "result": 4.92, "unit": "%"}, {"measurement": "inhibition", "setting": "[2]", "result": 3.13, "unit": "%"}, {"measurement": "inhibition", "setting": "[3]", "result": 2.53, "unit": "%"}]}, {"molecule": "Cc1ccccc1C1CCN(C2CCC(NC(=O)c3ccc4c(c3)-c3nocc3C(C)O4)CC2)CC1", "note": "(stereo not drawn)", "values": [{"measurement": "inhibition", "setting": "[1]", "result": 5.85, "unit": "%"}, {"measurement": "inhibition", "setting": "[2]", "result": 4.08, "unit": "%"}, {"measurement": "inhibition", "setting": "[3]", "result": 5.18, "unit": "%"}]}, {"molecule": "CN1CC[C@@H](Oc2cc(CNC(=O)c3ccc(-c4ccc(Cl)cc4)s3)ccc2C(F)(F)F)C1", "values": [{"measurement": "inhibition", "setting": "[1]", "result": -1.97, "unit": "%"}, {"measurement": "inhibition", "setting": "[2]", "result": -1.98, "unit": "%"}, {"measurement": "inhibition", "setting": "[3]", "result": -1.59, "unit": "%"}]}, {"molecule": "Cc1cccc(C(=O)NCCCN2CCC(NC(=O)/C=C/c3ccc(Cl)c(Cl)c3)CC2)c1", "values": [{"measurement": "inhibition", "setting": "[1]", "result": 1.05, "unit": "%"}, {"measurement": "inhibition", "setting": "[2]", "result": 0.15, "unit": "%"}, {"measurement": "inhibition", "setting": "[3]", "result": 2.02, "unit": "%"}]}, {"molecule": "COc1cc2nc(NCCc3ccccc3)nc(NCc3cnn(C)c3C)c2cc1OC", "values": [{"measurement": "inhibition", "setting": "[1]", "result": 9.47, "unit": "%"}, {"measurement": "inhibition", "setting": "[2]", "result": 8.36, "unit": "%"}, {"measurement": "inhibition", "setting": "[3]", "result": 7.1, "unit": "%"}]}, {"molecule": "Cc1cccc2nc(-c3ccc(-c4ccc(CNCCNC(=O)c5ccnn5C)cc4)s3)[nH]c12", "values": [{"measurement": "inhibition", "setting": "[1]", "result": 9.45, "unit": "%"}, {"measurement": "inhibition", "setting": "[2]", "result": 9.43, "unit": "%"}, {"measurement": "inhibition", "setting": "[3]", "result": 8.36, "unit": "%"}]}, {"molecule": "O=C(NCc1cccc(Br)c1)c1ccc(CNC2CCN(Cc3ccccc3)CC2)cc1", "values": [{"measurement": "inhibition", "setting": "[1]", "result": 5.34, "unit": "%"}, {"measurement": "inhibition", "setting": "[2]", "result": 1.61, "unit": "%"}, {"measurement": "inhibition", "setting": "[3]", "result": 5.37, "unit": "%"}]}, {"molecule": "COc1ccc2c(NN=Cc3ccccc3)ccnc2c1", "values": [{"measurement": "inhibition", "setting": "[1]", "result": 1.36, "unit": "%"}, {"measurement": "inhibition", "setting": "[2]", "result": -2.08, "unit": "%"}, {"measurement": "inhibition", "setting": "[3]", "result": -1.04, "unit": "%"}]}, {"molecule": "CCCOc1ccccc1C(=O)Nc1nonc1-c1ccc(OCC)c(OCC)c1", "values": [{"measurement": "inhibition", "setting": "[1]", "result": 0.74, "unit": "%"}, {"measurement": "inhibition", "setting": "[2]", "result": 0.51, "unit": "%"}, {"measurement": "inhibition", "setting": "[3]", "result": 0.93, "unit": "%"}]}, {"molecule": "O=C(c1cccc(-c2cccc(-c3nc4cc(C(F)(F)F)ccc4[nH]3)c2)c1)N1CCCCC1CN1CCC(O)C1", "note": "(stereo not drawn)", "values": [{"measurement": "inhibition", "setting": "[1]", "result": -0.81, "unit": "%"}, {"measurement": "inhibition", "setting": "[2]", "result": -0.87, "unit": "%"}, {"measurement": "inhibition", "setting": "[3]", "result": -1.32, "unit": "%"}]}, {"molecule": "CCN(CC)CCN(Cc1ccc(-c2ccc(C(F)(F)F)cc2)nc1)C(=O)Cn1cc(Cc2cnn(C)c2)c(=O)n2nc(-c3ccccc3)cc12", "values": [{"measurement": "inhibition", "setting": "[1]", "result": 2.39, "unit": "%"}, {"measurement": "inhibition", "setting": "[2]", "result": 3.48, "unit": "%"}, {"measurement": "inhibition", "setting": "[3]", "result": 0.44, "unit": "%"}]}, {"molecule": "COc1ccc2nccc([C@@H](O)CN3CCC(NC(=O)C(c4cc5ccccc5o4)N4CCN(C(c5ccccc5)c5ccccc5)CC4)CC3)c2c1", "note": "(stereo partly drawn)", "values": [{"measurement": "inhibition", "setting": "[1]", "result": 3.01, "unit": "%"}, {"measurement": "inhibition", "setting": "[2]", "result": 1.55, "unit": "%"}, {"measurement": "inhibition", "setting": "[3]", "result": 1.41, "unit": "%"}]}, {"molecule": "CCCc1ccc(N2C(N)=NC(N)=NC2(C)C)cc1", "values": [{"measurement": "inhibition", "setting": "[1]", "result": 1.9, "unit": "%"}, {"measurement": "inhibition", "setting": "[2]", "result": 1.17, "unit": "%"}, {"measurement": "inhibition", "setting": "[3]", "result": -2.29, "unit": "%"}]}, {"molecule": "Nc1c2c(nc3ccc(NC(=O)c4ccc([N+](=O)[O-])cc4)cc13)CCCC2", "values": [{"measurement": "inhibition", "setting": "[1]", "result": -1.93, "unit": "%"}, {"measurement": "inhibition", "setting": "[2]", "result": -0.82, "unit": "%"}, {"measurement": "inhibition", "setting": "[3]", "result": -1.11, "unit": "%"}]}]}
